An excerpt weighted towards active compounds, which were near 3.3% of everything screened.
Mcl1 Noxa PPI – Mcl-1/Noxa binding inhibitors, primary screen, biochemical, TR-FRET, 1536-well; hit rate 1.5% among 220,000; TR-FRET Mcl-1/Noxa peptide binding, 2 h; inhibition, % at 21.7 µM;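 active means compounds that cut the protein-peptide binding signal by more than 50% relative to plate controls in a single-dose test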;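 further: His-tagged Mcl-1 with rhodamine Noxa BH3 peptide and terbium anti-His antibody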
Target sequence (Q07820 whole entry, looked up): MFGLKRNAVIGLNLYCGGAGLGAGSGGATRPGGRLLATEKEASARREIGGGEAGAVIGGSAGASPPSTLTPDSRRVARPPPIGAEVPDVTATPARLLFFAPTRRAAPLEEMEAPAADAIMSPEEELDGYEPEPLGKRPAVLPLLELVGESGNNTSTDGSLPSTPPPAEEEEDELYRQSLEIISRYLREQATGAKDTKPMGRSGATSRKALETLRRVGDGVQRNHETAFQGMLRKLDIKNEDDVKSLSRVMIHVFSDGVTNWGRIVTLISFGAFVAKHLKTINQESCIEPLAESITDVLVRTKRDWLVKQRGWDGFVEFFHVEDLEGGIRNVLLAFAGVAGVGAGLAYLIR
p47phox inh – p47phox/p22phox peptide binding inhibitors, primary screen, biochemical, uHTS, NADPH oxidase regulatory subunit | hit rate 0.53% among 220,000 | fluorescence polarization, 2 h | inhibition, % at 24.7 µM
Mcl1-Bid inh – Mcl-1/Bid binding inhibitors, primary screen, biochemical, TR-FRET, 1536-well; AID 1021, 2008; Induced myeloid leukemia cell differentiation protein Mcl-1 (Homo sapiens), Q07820; hit rate 0.97% among 220,000; inhibition, % at 21.7 µM; TR-FRET Mcl-1/Bid-Dy647 peptide binding;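 active means compounds that cut the binding signal by more than half at the single screening dose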;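 further: His-tagged Mcl-1 with europium anti-His antibody binding Bid BH3 peptide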
14-3-3 Bad inh – inhibitors of 14-3-3 zeta/Bad binding, primary screen, biochemical, TR-FRET, bovine 14-3-3 zeta. 14-3-3 protein zeta/delta (Bos taurus), P63103. TR-FRET 14-3-3zeta/Dy647-pBad peptide displacement, 1 h. inhibition, % at 21.7 µM. hit rate 0.71% among 220,000. AID 781, 2007;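 active means inhibition above about 70%, limit read from the data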
Target sequence (P63103 whole entry, looked up): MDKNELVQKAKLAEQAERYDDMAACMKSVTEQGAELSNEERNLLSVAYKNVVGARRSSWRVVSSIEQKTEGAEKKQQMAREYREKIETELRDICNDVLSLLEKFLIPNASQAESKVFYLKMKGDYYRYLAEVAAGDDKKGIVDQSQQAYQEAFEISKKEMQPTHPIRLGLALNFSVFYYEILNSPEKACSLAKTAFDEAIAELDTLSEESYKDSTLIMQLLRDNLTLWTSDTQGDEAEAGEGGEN
eIF4E-4G inh – eIF4E–eIF4G protein interaction inhibitors, primary screen, biochemical, uHTS, TR-FRET, eIF4GI fragment | TR-FRET eIF4E-eIF4GI(517-606) binding, 2 h | inhibition, % at 21.7 µM | hit rate 0.37% among 220,000 | AID 782, 2007
Bim-Mcl-1 – inhibitors of Bim peptide binding to Mcl-1, primary screen, biochemical, bead-based flow cytometry, multiplex | Induced myeloid leukemia cell differentiation protein Mcl-1 (Homo sapiens), Q07820 | inhibition, % at 10 µM | Bim peptide-Mcl-1 binding | AID 1009, 2008 | hit rate 0.1% among 190,000; in the data active means inhibition above about 40%
Of the large screens only hits and unclear results are named; the others gave an inactive call; ! = a repeat was not active; [ ] = remark or other dose.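 How the source made its calls, unless noted: active means inhibition above about 30% (limit read from the data); inactive means the rest.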

O=C(/C=C1\NC2(CCCC2)Cc2ccccc21)C(=O)N/N=C/c1ccc(O)c(O)c1	Mcl1 Noxa PPI 89
COc1ccc(N2CCN(CC(=O)NC(=O)NCc3ccco3)CC2)cc1	none
CC1CC(C)(C)NC(=S)N1CCC(=O)NCc1ccc(Cl)cc1 (centres undefined)	none
COc1cc(-c2nc(-c3ccc(NC(=O)c4ccc(Br)o4)cc3)no2)cc(OC)c1OC	Mcl1-Bid inh 68
C[c-]1[c-](C)[c-](C)[c-](C)[c-]1C.[Fe].c1cc2nccc(N3CCCC3)[c-]2c1 (centres undefined)	Mcl1 Noxa PPI 55!, p47phox inh 30! (no result: Bim-Mcl-1)
CCOC(=O)c1c(-c2cccc([N+](=O)[O-])c2)csc1NC(=O)CCCOc1ccccc1	eIF4E-4G inh 76
CC1Cc2ccccc2N1CC(=O)Nc1ccc(N2CCOCC2)cc1 (centres undefined)	none
O=C(NCCN1CCNCC1)c1ccccn1	14-3-3 Bad inh 73
Cc1ccc(-c2n[nH]c(=S)n2/N=C/C=C\c2ccccc2[N+](=O)[O-])cc1	none
CC(=O)c1cn(S(=O)(=O)c2ccccc2)c2ccccc12	none
COc1cc(/C=C2\SC(=O)N(CC(=O)Nc3cccc(C)c3)C2=O)cc([N+](=O)[O-])c1O	Mcl1 Noxa PPI 58.6
CCOc1ccc(NC(=O)N(CCN(C)C)C(C)c2cccnc2)cc1 (centres undefined)	eIF4E-4G inh 88 (no result: Bim-Mcl-1)
CC(c1nnc(SCC(=O)N2CC(=O)Nc3ccccc32)n1Cc1ccccc1)N(C)C (centres undefined)	none
COc1cc2[nH]c(=O)c(C(=O)NCCCN3CCOCC3)c(O)c2cc1OC	Mcl1 Noxa PPI 68
COc1cc(/C=C(/NC(C)=O)C(=O)O)cc(Cl)c1OCc1ccc(Br)cc1	Mcl1 Noxa PPI 101.9 (no result: Bim-Mcl-1)
COc1ccc(COC(=O)NNC(=O)c2ccccc2Cl)cc1	Bim-Mcl-1 47
O=C(CSc1nc2ccccc2s1)NC(=O)NCc1ccco1	Mcl1 Noxa PPI 54
CC(C)C(c1nnnn1Cc1ccc(F)cc1)N1CCN(C2CCCC2)CC1 (centres undefined)	none
COc1ccccc1-n1c(SCC(=O)c2ccc(O)cc2O)nc2cc([N+](=O)[O-])ccc21	none
CCc1nc(Nc2ccc3c(c2)OCO3)c2oc3ccccc3c2n1	14-3-3 Bad inh 70[fluorescence artefact?]
CC(C)C(=O)Nc1ccc(C(=O)NNC(=S)NC(=O)c2ccco2)cc1	none (no result: Bim-Mcl-1)
Cc1cc(=O)n(C2CCS(=O)(=O)C2)[nH]1 (centres undefined)	none
CC(C)(C)C1CCc2c(C(=O)NNC(=O)CCC(=O)O)csc2C1 (centres undefined)	Mcl1 Noxa PPI 104
COc1ccc(C(=O)C2CCCN(C(=O)c3ccc4cc[nH]c4c3)C2)c(C)c1 (centres undefined)	none
Cc1ccc(NC(=O)c2noc3c2CCC3)cc1C	Mcl1 Noxa PPI 54
Cc1ccc2nc(Cl)c(C3CC(c4cccs4)=NN3S(C)(=O)=O)cc2c1 (centres undefined)	none
Cc1nc(OCC(=O)c2ccc(Cl)cc2)c(C#N)c2c1COC(C)(C)C2	p47phox inh 122
C=CCn1c(C(C)NC(=O)c2cccc(C)c2)n[nH]c1=S (centres undefined)	none
O=C1CC(c2ccco2)CC(O)=C1C=NCCN1CCN(C(=S)Nc2ccccc2)CC1 (centres undefined)	Mcl1 Noxa PPI 51.4 (no result: Bim-Mcl-1)
CC1=NOC(=O)/C1=C\c1ccc(-c2ccc(Br)cc2)o1	Mcl1 Noxa PPI 66, p47phox inh 44
O=C(N/N=C/c1cccnc1)c1cccc(S(=O)(=O)N2CCCC2)c1	Bim-Mcl-1 55
COc1ccc(C(=O)/C=C/C(=O)N(CC(=O)NC2CCCCC2)Cc2ccccc2OC)c(O)c1	p47phox inh 33
Cc1cc(C)cc(NC(=O)Nc2ccc(N3CCCCC3)cc2)c1	none (no result: Bim-Mcl-1)
Cc1ccc(C(=O)N/N=C/c2ccc(-c3ccccc3[N+](=O)[O-])o2)cn1	none
c1ccc(-c2nc(NCC3CCCO3)c3oc4ccccc4c3n2)cc1 (centres undefined)	14-3-3 Bad inh 70
O=C(CSc1ncn(-c2ccccc2)n1)N1CCc2ccccc21	eIF4E-4G inh 31[fluorescence artefact?]
Cc1c(-n2cccc2C=O)cccc1[N+](=O)[O-]	eIF4E-4G inh 86
CCSc1ccc2nnc(-c3cccc(F)c3)n2n1	eIF4E-4G inh 56
O=c1[nH]nc(SCc2ccccc2)n1C1CC2C=CC1C2 (centres undefined)	none (no result: Bim-Mcl-1)
CC(=O)Nc1ccc(N2CCCCC2)c(C(=O)Nc2cccc(C)c2)c1	eIF4E-4G inh 43
O=C(COC(=O)c1cn(-c2ccccc2)nc1-c1cccnc1)NC1CC1	none
COc1ccc(-c2nc3ccccc3c(=O)n2CCOc2cccc(C)c2C)cc1	Mcl1-Bid inh 95
COc1cc(C=O)ccc1OS(=O)(=O)c1ccc(NC(C)=O)cc1	Mcl1-Bid inh 53
CCN(CC)c1ccc(CNc2nc3ccccc3n2C)cc1	Mcl1-Bid inh 97 (no result: Bim-Mcl-1)
Cc1ccc(-c2cc(C(=O)Nc3ccccn3)c3ccccc3n2)o1	Mcl1 Noxa PPI 82
Cc1ccc(N2CC(=O)Nc3c(oc4nc(-c5ccccc5)cc(C)c34)C2=O)cc1	none (no result: Bim-Mcl-1)
Cc1cc(=O)[nH]c(SCC(=O)N2CCN(S(=O)(=O)c3ccccc3)C2)n1	none
CC(=O)Nc1ccc(N2CCN(c3ccc(C(F)(F)F)cn3)CC2)nc1	none (no result: Bim-Mcl-1)
C=CCc1c(O)c(CC)cc2c(C)cc(=O)oc12	none (no result: Bim-Mcl-1)
COc1cc(N2CCCC2)c(OC)cc1/C=C(/C#N)c1ccc(F)cc1	Mcl1 Noxa PPI 72
Cc1nnc(SCC(=O)c2cc(C)n(-c3ccc4c(c3)OCO4)c2C)s1	none
Cc1ccc(NS(=O)(=O)c2cc([N+](=O)[O-])ccc2NNC(=S)Nc2cc(C)ccc2C)c(C)c1	none
CCSc1nc2c(c(=O)[nH]c(=O)n2C)n1C/C=C(/C)Cl	none
Cc1ccsc1/C=C/C1=Cc2c(sc(NC(=O)CSc3n[nH]c(N)n3)c2C#N)C(C)(C)C1	Mcl1 Noxa PPI 89
O=C(NNS(=O)(=O)c1ccc2ccccc2c1)c1cc(-c2ccccn2)nc2ccccc12	none
CC(=O)C(Cc1ccccc1)NC(=O)CN1CCN(Cc2ccccc2)CC1 (centres undefined)	none
COc1ccc(CCNc2nc(C)nc3c2oc2ccccc23)cc1OC	14-3-3 Bad inh 75
